Bioassay records (PubChem BioAssay)
Hits are enriched below; roughly 4.6% of the tested compounds scored in any of these assays.
NLRP3 yeast inh: NALP3 inhibition in yeast; inhibition, % at 10 µM; actives 0.39% (n = 330,000); AID 2825; Yeast reconstituted NLRP3/ASC/caspase-1, beta-gal luminescence, 24 h;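 active = inhibition of 50% or more; inactive = inhibition below 50%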
tim23-1 inh: inhibits growth of tim23-1 mutant yeast; AID 463212; S. cerevisiae tim23-1 growth, BacTiter-Glo luminescence, 24 h; inhibition, % at 20 µM; actives 1.3% (n = 330,000);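 active = growth inhibition of the mutant yeast at or above 50%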;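 note: temperature-sensitive mutant grown at 25 °C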
SKKanGAS inh: blocks kanamycin growth of S. pyogenes SKKanGAS strain. BacTiter-Glo, 6 h. inhibition, % at 7.5 µM. actives 1.3% (n = 300,000). AID 1662;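 active = mean replicate score, as percent of positive control median, at least 50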;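 note: strain carries kanamycin resistance gene driven by streptokinase promoter and grows in 40 µg/ml kanamycin; loss of luminescence reflects streptokinase promoter inhibition or plain growth inhibition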
tim10-1 inh: growth inhibitors of tim10-1 mutant yeast. AID 463190. S. cerevisiae tim10-1 ts strain growth, BacTiter-Glo, 24 h. actives 2.2% (n = 330,000). inhibition, % at 20 µM;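 active = inhibition of at least 40%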;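 note: mutant grown at 25 °C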
TIM10 inh: TIM10 yeast growth inhibition; S. cerevisiae TIM10 strain growth, BacTiter-Glo luminescence, 24 h; inhibition, % at 10 µM; actives 1.4% (n = 330,000); AID 463195;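 active = inhibition of 40% or more at the single tested concentration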;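 note: wild-type TIM10 isogenic control strain grown at permissive 25 °C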
tim23-1 confirm: confirmation of tim23-1 mutant yeast growth inhibitors; shares compounds with tim23-1 inh; S. cerevisiae tim23-1 growth, BacTiter-Glo luminescence, 24 h; inhibition, % at 20 µM; actives 83% (n = 4,400);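 active = inhibition above about 39% in either of two replicate wells at 20 µM, limit read from the data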;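 note: temperature-sensitive tim23-1 mutant grown at 25 °C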
Hits are given with their value; n = inactive; x = no result given.

SMILES	NLRP3 yeast inh	tim23-1 inh	SKKanGAS inh	tim10-1 inh	TIM10 inh	tim23-1 confirm
O=C(/C=C/c1ccccc1Cl)OCC(=O)c1ccc[nH]1	n	53	x	n	n	45
COc1ccc(C(=O)N2CCc3ccc(NC(=O)c4ccccn4)cc3C2)cc1F	n	52	n	n	n	40
COc1c(Br)cc(/C=N/n2c(-c3ccccc3)n[nH]c2=S)c(O)c1Br	n	62	n	n	n	60
O=C(CCNC(=O)C1CCN(S(=O)(=O)c2ccc(F)cc2)CC1)NCCc1ccc(Cl)cc1	n	n	n	n	n	x
O=C1c2ccccc2NC(c2ccc(-c3ccc(C(F)(F)F)cc3)o2)N1O (centres undefined)	n	65.3	x	n	n	59.0
Cc1cc(N)n2nc(C)c(-c3ccc(Cl)cc3)c2n1	n	63	n	n	n	72
Cc1[nH]n(-c2ccccc2)c(=O)c1/C=C1\C=NN=C1c1ccccc1	n	62	n	n	n	55
COc1ccc(NS(=O)(=O)c2ccc3c(c2)Cc2ccccc2-3)cn1	n	64	n	n	n	n
O=C(Nc1ccccc1-c1nnn(CC(=O)N2CCCc3ccccc32)n1)c1ccc(Cl)cc1	n	56.2	n	n	n	n
COc1ccc(S(=O)(=O)Nc2ccc(-n3cccc3)cc2)cc1	n	55	n	n	n	50
CC(C(Sc1ccccc1N)c1ccccc1)[N+](=O)[O-] (centres undefined)	n	58	n	n	n	57
O=C(NC(=S)NNC(=O)c1cnccn1)c1ccc(F)cc1	n	n	n	n	n	x
Cc1ccc(C(=O)N/N=C/c2nc3ccccc3n2C)cc1	n	53.6	n	n	n	38.8
O=C(COc1ccc(-c2nnco2)cc1)N1CCOCC1	n	n	x	n	n	x
c1ccc(-c2sc3ccccc3c2-c2ccc(OCCN3CCCCC3)cc2)cc1	n	n	x	n	n	x
COc1ccc2c(c1)-c1c(ssc1=S)C(C)(C)N2	n	53	n	n	n	47
Cc1oc2cc(O)cc(O)c2c(=O)c1-c1ccc2c(c1)OCCCO2	n	65.3	n	n	n	53.0
CC1CCCCC1NC(=S)NC(=O)c1sc2ccccc2c1Cl (centres undefined)	n	n	n	n	n	x
Cc1cc(NC(=O)CSCC(=O)N(C)Cc2ccc(Cl)cc2Cl)no1	n	n	n	n	n	x
OCCCNc1cc(-c2ccccc2)nc2cc(-c3ccc(F)cc3)nn12	n	51	n	n	n	55
COc1cc(C(=O)N/N=C/c2cccc(Oc3ccccc3)c2)ccc1O	n	n	n	n	n	x
C/C(=N\N(c1ccccc1)c1ccccc1)c1ccc(N)cc1	n	n	n	n	n	x
Cc1ccc(-c2nnc(NC3CCCC3)s2)cc1	n	53	n	n	n	42
Cc1ccc(CSc2nnc(-c3cccc(S(=O)(=O)N4CCOCC4)c3)n2CC(C)C)cc1	n	n	n	n	n	x
COc1cc(CCc2ccccc2)c(C(=O)O)c(O)c1C/C=C(/C)CCC=C(C)C	x	75	x	n	n	n
SMILES	NLRP3 yeast inh	tim23-1 inh	SKKanGAS inh	tim10-1 inh	TIM10 inh	tim23-1 confirm
CC1(C)CC(=O)C(N=Nc2cccnc2)=C(O)C1	n	52.5	n	n	n	n
COc1ccc(-c2c(NC(=O)c3ccco3)oc3c(C)cccc3c2=O)cc1	n	51	n	n	n	43
COc1ccc(-c2oc3ccccc3c2C#CC(C)(C)O)cc1	n	52	x	n	n	38
CC(C)C(NC(=O)CN1C(=O)c2ccccc2C1=O)c1ccccc1 (centres undefined)	n	n	n	n	n	x
COc1ccc(C2=NN3C(=O)c4c(ccc(OC)c4OC)C3C2)cc1 (centres undefined)	n	n	n	n	n	x
O=C(NC(=S)Nc1ccccc1[N+](=O)[O-])c1ccccc1	n	n	n	n	n	x
COC(=O)Cn1c(=O)c2c(nc3n2CCCN3CCc2ccccc2)n(C)c1=O	n	n	n	n	n	x
Oc1ccccc1/C=N/NC(=S)NC1CC2C=CC1C2 (centres undefined)	n	69	92	n	n	46
c1ccc(-c2cn3c4c(sc3n2)CCCC4)cc1	n	54.8	n	n	n	59.7
O=C(O)c1ccccc1C(=O)N1CCc2c([nH]c3ccccc23)C1C(F)(F)F (centres undefined)	n	n	n	n	n	x
COc1cccc(C(=O)Nc2ccccc2C(=O)N2CCCC2)c1	n	94	n	n	n	n
